Screening results as filed in PubChem BioAssay.
The list is not random: actives were taken first. Their share in the collection is about 4.8%.
APP transl inh – APP translation inhibition | SH-SY5Y APP 5'UTR-luciferase reporter, luminescence | inhibition, % at 2 µM | 0.82% of 190,000 active;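 active = inhibition above a set limit, derived from the sample mean plus 3 SD, cut at about 45% in these data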
Wee1 stabilizer – inhibitors of human Wee1 degradation; 1.2% of 220,000 active; AID 1321; reporter increase, % at 5 µM; P30291; HeLa Luc-Wee1K328M stability, luciferase luminescence; 100% = proteasome inhibitor MG132 effect;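 active = activation above the mean of all tested compounds plus 3 SD, set per screening run, cut at about 8.8% in these data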;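 also: cells exposed to compound for 20 h before luminescence read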
Target sequence (P30291 whole entry K328M): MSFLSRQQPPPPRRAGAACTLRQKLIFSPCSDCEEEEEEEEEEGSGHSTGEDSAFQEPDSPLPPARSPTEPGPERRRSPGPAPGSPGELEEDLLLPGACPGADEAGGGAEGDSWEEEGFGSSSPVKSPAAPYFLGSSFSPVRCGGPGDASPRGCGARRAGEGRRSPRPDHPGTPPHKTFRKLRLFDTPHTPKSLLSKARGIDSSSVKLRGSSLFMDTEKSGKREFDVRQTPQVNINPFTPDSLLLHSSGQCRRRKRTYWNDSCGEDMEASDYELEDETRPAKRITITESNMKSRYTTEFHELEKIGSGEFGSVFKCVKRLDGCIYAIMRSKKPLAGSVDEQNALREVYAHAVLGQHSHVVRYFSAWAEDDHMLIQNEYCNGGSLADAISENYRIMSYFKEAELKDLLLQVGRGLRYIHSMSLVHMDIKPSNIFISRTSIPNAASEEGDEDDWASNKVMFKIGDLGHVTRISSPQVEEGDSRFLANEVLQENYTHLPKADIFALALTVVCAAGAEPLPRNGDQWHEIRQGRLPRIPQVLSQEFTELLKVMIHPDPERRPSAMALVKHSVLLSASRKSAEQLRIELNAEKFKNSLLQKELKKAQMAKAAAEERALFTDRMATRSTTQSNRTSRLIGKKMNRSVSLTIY
APP 5'UTR act – APP 5'UTR luciferase reporter activation; SH-SY5Y APP 5'UTR luciferase reporter, luminescence; zero percent = DMSO vehicle wells; activation, % at 2 µM; 1% of 190,000 active;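 active = activation above a set limit, based on mean plus 3 SD of controls, cut at about 140% in these data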
NF-kB expr up – NF-kB expression increase, human neuronal cells | NF-kB reporter expression; stronger effect = higher value | AID 1239 | 1.6% of 190,000 active | fold change at 12.5 µM; in the data active = fold change above about 3.3
Hsp70 act – transcriptional activators of Hsp70 | 0.04% of 200,000 active | activation, % at 10 µM | HeLa Hsp70 promoter luciferase reporter, luminescence; scaled: vehicle 0, proteasome-inhibitor control 100% | AID 1203;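 active = activation above the mean across all tested compounds plus 3 SD, cutoff set per campaign, cut at about 5.5% in these data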
STAT1 activator – increases IFN-gamma driven STAT1 reporter signal | NIH 3T3 STAT1-luciferase reporter, luminescence; 100% = IFN-gamma alone, no compound | activation (% of control), % at 5.5 µM | 2.6% of 200,000 active;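 active = activation above the screen-wide mean activation plus 3 SD, cut at about 130% in these data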
Large screens that a line does not name were inactive.

O=C(Cc1ccccc1)Nc1ccc(NC(=O)C2CCCCC2)nc1	none
CCC(=O)Nc1ccc2c(c1)C(=O)c1ccccc1C2=O	NF-kB expr up 4.17, STAT1 activator 148.4
CCCC1(c2ccccc2)NC(=O)N(CC(=O)c2[nH]c(C)c(C(=O)OCC)c2C)C1=O (centres undefined)	none
COCCn1nc2cc(C(=O)NCC34CC5CC(CC(C5)C3)C4)ccc2c1OC	none
Clc1ccc(-c2cc3ccccc3nc2N2CCOCC2)cc1	none
C=CCNC(=O)/C(C#N)=C/c1cc(Br)ccc1OC	Wee1 stabilizer 11
Cc1ccc(C(=O)OCC(=O)Nc2ccc3[nH]c(=O)[nH]c3c2)cc1[N+](=O)[O-]	none (no result: APP transl inh, APP 5'UTR act, NF-kB expr up, Hsp70 act, STAT1 activator)
O=C(N/N=C/c1ccc(O)cc1O)c1ccc(CN2C(=O)c3cccc4cccc2c34)cc1	APP transl inh 60.5
COc1ccc(C2C3=C(Nc4ncnn42)c2ccccc2CCC3)cc1 (centres undefined)	none
Oc1cccc(-c2nc3ccccc3s2)c1	NF-kB expr up 9.04
COc1cccc(CNC(=O)C2(C)Oc3ccccc3NC2=O)c1 (centres undefined)	none
Cc1cccc(-c2nnc(-c3ccc(N)cc3)o2)c1	NF-kB expr up 4, STAT1 activator 147
Cc1ccccc1-c1nnc(SCC#N)o1	none
Cc1cc(C)c2nc(-c3ccccn3)cc(C(=O)Nn3cnnc3)c2c1	none
S=C(Nc1ccc2nsnc2c1)N1CCCCC1	STAT1 activator 132
C/C(=N/NC(=O)c1cccs1)c1ccco1	none
Nc1nonc1-c1nc2ccccc2n1Cc1ccc(F)cc1Cl	STAT1 activator 135
COc1ccc(S(=O)(=O)N2N=C(C)Oc3ccccc3C2=O)cc1	APP transl inh 85.0
COc1ccccc1C1=NC(c2ccc(C)cc2)N=C1C (centres undefined)	STAT1 activator 135.3
O=c1[nH]ncn1-c1ccc(Br)cc1	none
CCOC(=O)c1cnc2c(c(C)nn2C)c1Oc1ccccc1F	none (no result: APP transl inh, APP 5'UTR act, NF-kB expr up, Hsp70 act, STAT1 activator)
CCN1CCN(C(=O)CCc2ccc(S(=O)(=O)NCCc3ccccc3)cc2)CC1	APP transl inh 56
CCOC(=O)c1c(C)[nH]c(C2=NNC(=NC3CC3)SC2)c1C	APP 5'UTR act 158
O=C(O)CC1C(=O)NCCN1Cc1cccs1 (centres undefined)	none
Clc1cccc(Cl)c1CSc1nnc(CN2CCOCC2)n1-c1ccccc1	Wee1 stabilizer 11
Cn1c(/C=N/Nc2nc3ccccc3[nH]2)nc2ccccc21	none
O=C(Nc1ccc(N2CCOCC2)cc1)c1ccc(Cl)nc1	none
CC1(C)SC(=Nc2ccccc2)N(S(=O)(=O)c2ccccc2)C1=O	none
COc1ccc2[nH]cc(CCNC(=O)C3CCCO3)c2c1 (centres undefined)	Wee1 stabilizer 10.8
CC(=O)Nc1ccc2nc(C3CC3)n(Cc3ccc(Cl)cc3)c(=O)c2c1	STAT1 activator 146
COc1ccc(-c2cc(-c3cc(C)ccc3O)[nH]n2)cc1	NF-kB expr up 17.7, STAT1 activator 146.3
COc1ccc(CN(C(=O)/C=C/C(=O)c2ccc(OC)cc2O)C(C(=O)NC2CCCCC2)c2ccncc2)cc1 (centres undefined)	none
O=C(Nc1ccccc1O)c1ccc(NS(=O)(=O)c2cccc3cccnc23)cc1	NF-kB expr up 12
O=C(Nc1cccc([N+](=O)[O-])c1)c1[nH]ncc1Cl	STAT1 activator 133.6
Cc1nc(CC(=O)N2CCN(S(=O)(=O)c3ccccc3C#N)CC2)cs1	none
COc1ccc(Cl)cc1S(=O)(=O)N1CCCC1=O	Wee1 stabilizer 10.0
CCOc1ncccc1C(=O)OCC(=O)c1cc(C)n(Cc2ccco2)c1C	APP 5'UTR act 164.1, NF-kB expr up 4.64
Nc1c(C(=O)NCCN2CCOCC2)c2nc3ccccc3nc2n1-c1ccccc1	none
COc1cccc(-n2c(CN3CCN(c4ccc(C)cc4)C(C)C3)nc3ccc([N+](=O)[O-])cc3c2=O)c1 (centres undefined)	none
O=C(COC(=O)CN1C(=O)c2ccccc2C1=O)Nc1ncc(Cl)cc1Cl	none
O=C(Nc1ccc(NC(=O)c2ccco2)nc1)c1ccco1	APP 5'UTR act 164.2, NF-kB expr up 4.03
CN(C)NC(=O)c1ccc([N+](=O)[O-])s1	none (no result: APP transl inh, APP 5'UTR act, NF-kB expr up, Hsp70 act, STAT1 activator)
CCn1c(Cn2nnc(-c3ccccc3)n2)nnc1SCC(=O)Nc1ccc(C(C)=O)cc1	none
N/C(=N\N=C\c1cccc(O)c1)c1nonc1N	APP 5'UTR act 154.8, NF-kB expr up 8.69
